A short description of experiment [1]: yeast TOR pathway RPL19A-GFP modulators, primary screen, cell-based, S. cerevisiae, multiplex flow cytometry (AID 1862; in the data active = percent of DMSO control GFP below about 86%;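 note: lower values mimic rapamycin by blocking the RPL19A rise seen in DMSO cells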). The following applies: S. cerevisiae RPL19A-GFP strain, flow cytometry fluorescence, 3 h; at 10 µM; stronger effect = lower value.
The nature of experiment [2]: modulators of MEP2-GFP levels in yeast, primary screen, S. cerevisiae, multiplex flow cytometry (AID 1867;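 active = GFP response, as percent of the DMSO control, above the screen-wide mean plus 3 SD, about 139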;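 note: median GFP channel fluorescence of barcode-gated MEP2-GFP cells measured by flow cytometry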). The following applies: S. cerevisiae MEP2-GFP strain, 3 h, at 10 µM, stronger effect = higher value, 100% means same as DMSO wells.
The nature of experiment [3]: modulators of CIT2-GFP expression in yeast, primary screen, S. cerevisiae, GFP fusion, multiplex flow cytometry (AID 1870;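 active = percent response above a set limit, the screen-wide mean plus 3 SD, cut at about 130% in these data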;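 note: barcoded CIT2-GFP strain pooled with four other GFP strains with rapamycin as positive control; median GFP fluorescence per well over plate mean of DMSO wells so 100% = DMSO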). The settings on record: 3 h, at 10 µM, stronger effect = higher value.
Experiment [4] can be described thus: modulators of LAP4-GFP expression in yeast, primary screen, S. cerevisiae, multiplex flow cytometry (AID 1873;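 active = GFP signal, as percent of the solvent control, above the screen mean plus 3 SD, about 149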). The settings on record: 3 h, at 10 µM, stronger effect = higher value.
The nature of experiment [5]: modulators of AGP1-GFP expression in yeast TOR pathway, primary screen, cell-based, multiplex flow cytometry, S. cerevisiae (AID 1887;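 active = GFP signal above the screen-wide mean plus 3 SD, that is over about 124.5% of the solvent control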;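 note: AGP1-GFP fusion strain of S. cerevisiae within a five-strain barcoded multiplex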). The settings on record: 3 h, at 10 µM, stronger effect = higher value.
Experiment [6] can be described thus: inhibitors of CD8+ T cell-vesicle binding, pilot screen, LFA-1/ICAM-1 modulator project, MLPCN validation set, flow cytometry (AID 2523;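 active = response below a set limit, under 55% cells CD8-positive and vesicle-bound, and CD8 cells' 90th-percentile brightness under 279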;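 for vesicle binding response: mean PE anti-B7-1 fluorescence of CD8+ cells relative to row control; 100% = QL9-loaded vesicles with DMSO vehicle in the same plate row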). The settings on record: 2C mouse CD8+ T cells, at 7 µM, stronger effect = lower value; double positive events: measured here: CD8+/vesicle+ event percentage.
Experiment [7] concerns the target Integrin beta-1 (Homo sapiens) + Integrin alpha-4 (Homo sapiens) (UniProt P13612+P05556). In words: inhibition of HUTS-21 binding to VLA-4, pilot screen, VLA-4 allosteric modulator project, U937 cells, HUTS-21 mAb, flow cytometry, validation set (AID 2674;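 active = inhibition above 50%, about 3 SD of the validation set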;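 note: antibody binding induced by the VLA-4 ligand LDV present at three times its Kd; 0% = LDV ligand with antibody and no compound and 100% = antibody without LDV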). The following applies: HUTS-21 LIBS mAb binding, at 6.7 µM, stronger effect = higher value, binding induced by LDV ligand.

A short description of experiment [8]: superoxide lowering in aged yeast cells, pilot screen, validation compound set (AID 2706;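 active = superoxide response below 65% of plate, a cut near 3 SD across the whole screen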;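 note: yeast exposed to compound for one week at 30 degrees C before staining; 100% = mean of all compound wells on the same plate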). The settings on record: S. cerevisiae aging, superoxide DHE fluorescence; at 10 µM; stronger effect = lower value.
The target in experiment [9] is Beta-adrenergic receptor kinase 1 (Homo sapiens) (UniProt P25098). The experiment in a line: GRK2 binders displacing RNA aptamer, biochemical, validation, human GRK2, bead flow cytometry (AID 488806;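 active = aptamer binding inhibition above 30%, about 3 SD of noise from non-fluorescent compounds; inactive = inhibition at or below 30%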). The settings on record: bead-bound GRK2, FAM-aptamer displacement, at 10 µM, stronger effect = higher value.
Beta-adrenergic receptor kinase 1 (Homo sapiens), sequence (P25098 whole entry, looked up): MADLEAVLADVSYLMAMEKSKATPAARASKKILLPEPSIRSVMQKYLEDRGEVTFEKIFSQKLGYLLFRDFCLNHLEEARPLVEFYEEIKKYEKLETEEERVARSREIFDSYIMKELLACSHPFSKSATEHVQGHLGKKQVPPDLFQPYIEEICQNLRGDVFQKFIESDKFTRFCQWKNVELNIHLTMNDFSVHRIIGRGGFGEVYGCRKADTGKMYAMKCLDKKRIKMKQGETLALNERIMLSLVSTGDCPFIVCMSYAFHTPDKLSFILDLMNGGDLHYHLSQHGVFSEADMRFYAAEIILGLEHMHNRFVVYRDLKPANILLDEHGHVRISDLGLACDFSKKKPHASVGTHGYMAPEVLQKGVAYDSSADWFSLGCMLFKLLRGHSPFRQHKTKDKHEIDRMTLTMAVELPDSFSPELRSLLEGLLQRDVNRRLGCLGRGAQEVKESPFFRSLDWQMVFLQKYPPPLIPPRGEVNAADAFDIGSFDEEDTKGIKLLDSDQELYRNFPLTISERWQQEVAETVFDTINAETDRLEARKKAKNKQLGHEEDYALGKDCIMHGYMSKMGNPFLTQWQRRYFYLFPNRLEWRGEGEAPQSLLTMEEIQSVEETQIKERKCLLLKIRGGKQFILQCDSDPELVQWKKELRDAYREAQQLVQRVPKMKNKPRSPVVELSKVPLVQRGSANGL
In experiment [10] the target is Beta-2 adrenergic receptor (Homo sapiens) (UniProt P07550). In words: beta2AR agonists driving receptor internalization, pilot screen, cell-based, FAP fluorogen, flow cytometry, validation set (AID 504459;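 active = percent response above 42, roughly 3 SD of non-fluorescent test compounds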;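 note: agonist-driven loss of surface beta2AR via internalization measured by FAP dye flow cytometry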). The following applies: Am2.2-beta2AR cells, FAP surface receptor flow cytometry; at 10 µM; stronger effect = higher value.
Beta-2 adrenergic receptor (Homo sapiens), sequence (P07550 whole entry, looked up): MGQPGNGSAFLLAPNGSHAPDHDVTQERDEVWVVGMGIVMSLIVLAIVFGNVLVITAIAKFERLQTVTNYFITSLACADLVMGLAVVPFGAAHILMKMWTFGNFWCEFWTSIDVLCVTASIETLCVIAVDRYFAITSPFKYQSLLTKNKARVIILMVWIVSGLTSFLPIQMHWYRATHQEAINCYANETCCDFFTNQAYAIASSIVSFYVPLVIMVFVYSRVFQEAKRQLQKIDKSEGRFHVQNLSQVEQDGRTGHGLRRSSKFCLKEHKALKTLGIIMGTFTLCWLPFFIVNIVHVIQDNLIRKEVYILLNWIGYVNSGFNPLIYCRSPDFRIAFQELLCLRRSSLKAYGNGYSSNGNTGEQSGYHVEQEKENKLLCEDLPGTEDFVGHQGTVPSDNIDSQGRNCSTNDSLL
In experiment [11] the target is AP-2 complex subunit beta (Homo sapiens) (UniProt P63010). The experiment in a line: inhibitors of arrestin peptide binding to AP2, pilot screen, biochemical, validation set, GST-AP2 beads, flow cytometry (AID 504541;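 active = inhibition above 54%, about 3 SD of non-fluorescent compounds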;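 note: AP2 carries R879A mutation and is captured from E. coli lysate; bead-bound FITC arrestin peptide fluorescence measuring arrestin peptide binding to AP2; 0% = DMSO wells and 100% = excess unlabeled arrestin peptide control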). The following applies: FITC arrestin peptide, at 10 µM, stronger effect = higher value, AP2 beta2 appendage fragment, R879A mutant.
AP-2 complex subunit beta (Homo sapiens), sequence (P63010 whole entry, looked up, the tested form may be a part, one chain of several): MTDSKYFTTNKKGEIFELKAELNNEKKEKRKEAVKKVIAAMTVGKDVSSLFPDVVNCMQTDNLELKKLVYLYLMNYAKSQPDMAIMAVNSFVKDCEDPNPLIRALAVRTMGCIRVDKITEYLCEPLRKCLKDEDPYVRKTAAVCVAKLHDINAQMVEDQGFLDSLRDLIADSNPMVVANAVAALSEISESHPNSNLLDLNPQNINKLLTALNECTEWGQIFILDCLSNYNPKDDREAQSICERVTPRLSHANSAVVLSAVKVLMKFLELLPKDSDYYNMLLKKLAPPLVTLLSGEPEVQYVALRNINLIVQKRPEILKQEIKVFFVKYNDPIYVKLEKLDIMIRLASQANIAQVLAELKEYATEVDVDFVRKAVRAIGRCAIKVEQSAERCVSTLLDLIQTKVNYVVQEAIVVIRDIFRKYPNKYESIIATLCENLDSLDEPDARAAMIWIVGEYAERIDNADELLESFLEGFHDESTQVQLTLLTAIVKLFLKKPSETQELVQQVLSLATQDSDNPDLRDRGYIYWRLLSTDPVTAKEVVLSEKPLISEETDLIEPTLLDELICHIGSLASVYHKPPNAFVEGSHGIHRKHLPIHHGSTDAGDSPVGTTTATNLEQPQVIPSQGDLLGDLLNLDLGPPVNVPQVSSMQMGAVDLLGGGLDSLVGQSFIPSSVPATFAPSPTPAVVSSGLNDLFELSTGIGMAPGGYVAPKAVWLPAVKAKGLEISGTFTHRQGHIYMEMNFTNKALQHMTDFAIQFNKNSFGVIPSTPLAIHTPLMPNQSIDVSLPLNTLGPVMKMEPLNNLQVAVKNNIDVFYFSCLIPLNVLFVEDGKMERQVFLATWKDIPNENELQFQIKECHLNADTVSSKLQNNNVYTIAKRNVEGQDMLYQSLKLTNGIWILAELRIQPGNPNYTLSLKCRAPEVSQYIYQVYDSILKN
Experiment [12] can be described thus: yeast V-ATPase proton transport modulators, S. cerevisiae, pHLuorin, HTS validation (AID 504600; in the data active = response above about 15%;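 note: plate controls were DMSO for no effect and reference compound for full effect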). The following applies: S. cerevisiae pHLuorin cytosolic pH, at 10 µM, stronger effect = higher value.
Experiment [13] deals with anti-desmoglein-3 scFv antibody binding to human DSG3. In words: inhibitors of anti-DSG3 scFv binding to DSG3, pilot screen, biochemical, validation compound set, bead-based, flow cytometry (AID 588368;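 active = binding below the plate cutoff, the plate median minus 3 SD, with a reading above zero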;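 note: signal is the median channel fluorescence of bead-bound GFP antibody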). The following applies: Protein G beads, DSG3-Fc, scFv-GFP binding, at 10 µM, stronger effect = lower value.
Experiment [14] can be described thus: inhibitors of fungal efflux pumps CDR1, CDR2, MDR1, pilot screen, validation compound set, multiplex, phenotypic (AID 588506;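 active = efflux inhibition above 0.42, the validation set average plus 4 SD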;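 note: Nile Red retained in cells so higher fluorescence means more efflux inhibition; 0 = negative control wells and 1 = enniatin B 25 µM full block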). The following applies: S. cerevisiae pump-expressing triplex, Nile Red efflux flow cytometry; at 10 µM; stronger effect = higher value; the pumps come from Candida albicans.
In experiment [15] the target is ATP-binding cassette sub-family B member 6 (Homo sapiens) (UniProt Q9NP58). The experiment in a line: ABCB6 transporter inhibitors, pilot screen, K562-ABCB6 cells, flow cytometry, validation set (AID 588550).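 Note: 0% = DMSO wells and 100% = benzethonium chloride 70 µM positive control.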 The following applies: K562-ABCB6 porphyrin accumulation, 1 h, at 10 µM, stronger effect = higher value.
ATP-binding cassette sub-family B member 6 (Homo sapiens), sequence (Q9NP58 whole entry, looked up): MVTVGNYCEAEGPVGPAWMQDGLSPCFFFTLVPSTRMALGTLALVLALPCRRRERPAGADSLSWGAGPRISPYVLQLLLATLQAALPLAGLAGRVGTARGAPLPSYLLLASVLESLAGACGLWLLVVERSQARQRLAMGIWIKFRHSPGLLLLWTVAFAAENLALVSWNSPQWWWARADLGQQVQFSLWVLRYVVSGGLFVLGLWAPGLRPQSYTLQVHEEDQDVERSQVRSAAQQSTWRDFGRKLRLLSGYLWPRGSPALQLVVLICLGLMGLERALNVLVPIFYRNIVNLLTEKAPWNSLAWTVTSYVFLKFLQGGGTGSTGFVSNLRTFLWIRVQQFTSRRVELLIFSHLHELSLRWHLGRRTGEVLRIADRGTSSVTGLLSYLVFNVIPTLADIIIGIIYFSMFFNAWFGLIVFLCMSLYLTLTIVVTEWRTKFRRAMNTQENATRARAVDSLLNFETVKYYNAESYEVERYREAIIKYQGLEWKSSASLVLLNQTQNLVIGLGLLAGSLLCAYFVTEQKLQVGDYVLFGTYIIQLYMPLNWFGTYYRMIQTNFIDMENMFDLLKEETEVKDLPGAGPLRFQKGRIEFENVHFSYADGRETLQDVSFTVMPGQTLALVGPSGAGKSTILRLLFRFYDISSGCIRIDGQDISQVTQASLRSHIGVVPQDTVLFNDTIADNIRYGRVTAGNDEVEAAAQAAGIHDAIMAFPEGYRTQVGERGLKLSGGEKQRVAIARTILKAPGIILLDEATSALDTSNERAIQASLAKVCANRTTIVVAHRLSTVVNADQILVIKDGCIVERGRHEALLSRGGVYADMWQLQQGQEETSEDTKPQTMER
The nature of experiment [16]: promoters of myeloid differentiation in arrested cells, primary screen, cell-based, GFP/MAC1 double positive, flow cytometry, validation set (AID 588685;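 active = differentiation response of at least 50%, scaled between solvent and reference control, from cells with both markers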;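 note: compound exposure lasts four days before antibody staining and flow analysis; 0% = DMSO wells and 100% = 5 µM fulvestrant positive control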). The settings on record: ER-HoxA9 marrow cells, stronger effect = higher value, normalized: vehicle 0, fulvestrant 100.

Records with an inconclusive call do not appear. Activity calls are given as the source filed them.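 Rule for the calls, unless noted: active = inhibition above the screen-wide mean plus 3 SD, about 51%; inactive = the rest.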

Integrin beta-1 (Homo sapiens) + Integrin alpha-4 (Homo sapiens), sequence (P05556 whole entry, looked up): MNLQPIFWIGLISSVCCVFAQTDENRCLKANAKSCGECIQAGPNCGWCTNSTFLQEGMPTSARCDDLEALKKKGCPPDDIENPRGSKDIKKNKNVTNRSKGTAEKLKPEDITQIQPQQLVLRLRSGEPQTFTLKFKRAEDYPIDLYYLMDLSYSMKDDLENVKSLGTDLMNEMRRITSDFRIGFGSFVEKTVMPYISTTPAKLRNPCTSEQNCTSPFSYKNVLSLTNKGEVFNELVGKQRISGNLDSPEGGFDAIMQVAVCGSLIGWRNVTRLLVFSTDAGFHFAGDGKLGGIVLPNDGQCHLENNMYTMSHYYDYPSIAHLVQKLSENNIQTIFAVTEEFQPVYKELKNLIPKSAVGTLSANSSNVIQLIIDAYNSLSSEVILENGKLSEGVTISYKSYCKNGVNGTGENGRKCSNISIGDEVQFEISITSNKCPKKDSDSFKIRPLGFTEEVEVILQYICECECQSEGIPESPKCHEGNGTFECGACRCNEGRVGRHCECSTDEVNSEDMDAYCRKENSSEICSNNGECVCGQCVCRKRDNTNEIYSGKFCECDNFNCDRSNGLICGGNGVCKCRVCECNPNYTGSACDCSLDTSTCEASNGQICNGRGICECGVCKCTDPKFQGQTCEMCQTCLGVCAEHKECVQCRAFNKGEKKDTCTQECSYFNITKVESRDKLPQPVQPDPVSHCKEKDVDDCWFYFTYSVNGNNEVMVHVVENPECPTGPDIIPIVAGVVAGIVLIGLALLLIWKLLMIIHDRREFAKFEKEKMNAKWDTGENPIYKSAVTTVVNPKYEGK
Integrin beta-1 (Homo sapiens) + Integrin alpha-4 (Homo sapiens), sequence (P13612 whole entry, looked up): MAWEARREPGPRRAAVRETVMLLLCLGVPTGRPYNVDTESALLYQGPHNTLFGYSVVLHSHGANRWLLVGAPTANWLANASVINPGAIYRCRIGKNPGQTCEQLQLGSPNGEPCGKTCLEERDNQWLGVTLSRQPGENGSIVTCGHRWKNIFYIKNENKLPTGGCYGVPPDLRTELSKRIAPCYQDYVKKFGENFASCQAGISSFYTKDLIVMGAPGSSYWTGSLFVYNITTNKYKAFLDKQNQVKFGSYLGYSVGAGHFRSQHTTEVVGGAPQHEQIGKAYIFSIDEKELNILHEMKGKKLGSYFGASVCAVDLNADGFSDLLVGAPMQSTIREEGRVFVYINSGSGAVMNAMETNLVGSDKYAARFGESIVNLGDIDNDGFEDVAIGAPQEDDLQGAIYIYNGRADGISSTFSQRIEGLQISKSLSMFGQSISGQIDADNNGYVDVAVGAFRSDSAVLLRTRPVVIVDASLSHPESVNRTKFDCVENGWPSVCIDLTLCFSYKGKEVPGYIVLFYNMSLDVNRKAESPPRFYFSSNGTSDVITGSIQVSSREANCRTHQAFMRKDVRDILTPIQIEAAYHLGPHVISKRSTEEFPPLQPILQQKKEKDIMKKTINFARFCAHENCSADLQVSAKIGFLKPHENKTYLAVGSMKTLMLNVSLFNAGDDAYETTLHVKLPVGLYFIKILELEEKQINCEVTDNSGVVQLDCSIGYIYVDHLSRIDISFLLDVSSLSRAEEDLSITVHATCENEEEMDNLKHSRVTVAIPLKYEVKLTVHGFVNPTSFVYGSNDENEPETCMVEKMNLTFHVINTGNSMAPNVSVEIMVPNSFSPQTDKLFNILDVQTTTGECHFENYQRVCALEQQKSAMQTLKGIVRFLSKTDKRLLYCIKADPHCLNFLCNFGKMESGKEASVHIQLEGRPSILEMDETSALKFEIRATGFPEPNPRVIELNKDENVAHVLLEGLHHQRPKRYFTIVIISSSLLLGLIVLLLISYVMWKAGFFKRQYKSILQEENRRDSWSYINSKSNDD

Consider `Cc1cc(C)nc(NS(=O)(=O)c2ccc(N)cc2)n1`, for which, in [1], the percent of DMSO control GFP was 108% (inactive). The GFP response vs DMSO in experiment [2] was 98.3% (inactive); in experiment [4] it was 90.1% (inactive). The percent response of DMSO control in [3] was 116% (inactive). Also, the GFP response, % of DMSO in experiment [5] is 104% (inactive). This molecule had a double positive events in experiment [6] of 65.7%. For the same molecule, the vesicle binding response in experiment [6] was 216% (inactive). The inhibition in [7] was -5.64% (inactive); in experiment [11], -9.4% (inactive); in [15] it was -1% (inactive). Besides, the superoxide response (% of plate) in experiment [8] is 95.6% (inactive). The aptamer binding inhibition in [9] was 1% (inactive). The response in [10] is -4.61% (inactive); in experiment [12], -1.72% (inactive). The binding (% of control) in [13] was 90.1% (inactive). Further, the efflux inhibition (fraction of control) in experiment [14] was 0.11 (inactive). For the same molecule, the differentiation response in experiment [16] was 6.11% (inactive).
Regarding `CC1(C)c2ccccc2N2CC(=O)NC21/C=C/c1ccco1` (stereo not drawn), the percent of DMSO control GFP in experiment [1] is 101% (inactive). Moreover, the GFP response vs DMSO in experiment [2] is 113% (inactive); in experiment [4], 100% (inactive). In addition, in experiment [3], the percent response of DMSO control is 110% (inactive). Moreover, the GFP response, % of DMSO in [5] is 96.2% (inactive). The same molecule came in with a double positive events in experiment [6] of 64.1%. Further, the vesicle binding response in experiment [6] is 87.6% (inactive). The inhibition in experiment [7] is -23.9% (inactive); in [11] it was -7.94% (inactive); in [15] it was -36% (inactive). The superoxide response (% of plate) in experiment [8] is 109% (inactive). Further, the aptamer binding inhibition in experiment [9] was 0% (inactive). Besides, the figures for the response in experiment [10] and in experiment [12] were 5.81% (inactive) and -1.22% (inactive), respectively. Moreover, the binding (% of control) in experiment [13] is 107% (inactive). In experiment [14], the efflux inhibition (fraction of control) is -0.16 (inactive). Further, in [16], the differentiation response is -3.11% (inactive).
Turning to `CN(C)C(=O)Oc1ccc[n+](C)c1`, the percent of DMSO control GFP in experiment [1] was 102% (inactive). Further, the GFP response vs DMSO in experiment [2] was 106% (inactive); in experiment [4], 94.7% (inactive). The percent response of DMSO control in [3] was 94.2% (inactive). For the same molecule, the GFP response, % of DMSO in [5] was 95.9% (inactive). The molecule also had a double positive events in experiment [6] of 62.3%. For the same molecule, the vesicle binding response in [6] is 1200% (inactive). Also, the inhibition was 0.58% (inactive) in experiment [7], 16.8% (inactive) in experiment [11] and 13% (inactive) in experiment [15]. For the same molecule, in experiment [8], the superoxide response (% of plate) is 104% (inactive). Further, in [9], the aptamer binding inhibition is 4% (inactive). Moreover, the response is 0.34% (inactive) in [10] and -1.45% (inactive) in experiment [12]. In addition, the binding (% of control) in [13] is 103% (inactive). Moreover, in experiment [14], the efflux inhibition (fraction of control) was -0.1 (inactive). The differentiation response in [16] was -1.71% (inactive).
For the molecule `Cn1c(=O)c2nc3ccccc3nc2n(C)c1=O`, the percent of DMSO control GFP in experiment [1] is 94.6% (inactive). For the same molecule, the results for the GFP response vs DMSO in experiment [2] and in experiment [4] were 103% (inactive) and 112% (inactive), respectively. In addition, the percent response of DMSO control in experiment [3] is 93.9% (inactive). Besides, in experiment [5], the GFP response, % of DMSO was 94.3% (inactive). The molecule also came in with a double positive events in experiment [6] of 61.5%. Also, in experiment [6], the vesicle binding response was 198% (inactive). For the same molecule, the inhibition is 2.3% (inactive) in [7], -11.6% (inactive) in [11] and 2% (inactive) in experiment [15]. Moreover, the superoxide response (% of plate) in [8] is 99.2% (inactive). Besides, in experiment [9], the aptamer binding inhibition was 0% (inactive). For the same molecule, the figures for the response in experiment [10] and in experiment [12] were -7.58% (inactive) and 2.81% (inactive), respectively. Moreover, in experiment [13], the binding (% of control) is 101% (inactive). Further, in experiment [14], the efflux inhibition (fraction of control) was -0.1 (inactive). Moreover, in experiment [16], the differentiation response was -12% (inactive).
